This is a sample that favours compounds with a hit; in the whole collection about 12% have one here.
ALDH1A1 block – blocks purified human ALDH1A1 activity | P00352 | Purified ALDH1A1, NADH fluorescence, propionaldehyde substrate | Potency, µM (doses to about 75.3 µM), for the others: at the highest dose activity, negative = inhibition, actives largely listed as inhibitors | actives 7.3% (n = 220,000); active = well fitted inhibition curve with a large enough effect, not every such curve was filed as active; inconclusive = small, poorly fitted or top-dose-only effect, or another doubt; inactive = no such curve, though single readings can be large or run the other way;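 also: plate controls were no enzyme wells and a reference inhibitor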
PLK1 PBD block – blocks phosphopeptide binding to human PLK1 polo-box domain; Potency, µM, without a hit: max response, negative = inhibition, actives largely listed as inhibitors; P53350; AID 720504; actives 2.8% (n = 360,000); Plk1 PBD binding of FITC phosphopeptide, fluorescence polarization; also: series mostly up to about 57 µM; nearly all actives have a fitted effect of over 65% in size
Target sequence (P53350 whole entry, looked up, the tested form may be a part): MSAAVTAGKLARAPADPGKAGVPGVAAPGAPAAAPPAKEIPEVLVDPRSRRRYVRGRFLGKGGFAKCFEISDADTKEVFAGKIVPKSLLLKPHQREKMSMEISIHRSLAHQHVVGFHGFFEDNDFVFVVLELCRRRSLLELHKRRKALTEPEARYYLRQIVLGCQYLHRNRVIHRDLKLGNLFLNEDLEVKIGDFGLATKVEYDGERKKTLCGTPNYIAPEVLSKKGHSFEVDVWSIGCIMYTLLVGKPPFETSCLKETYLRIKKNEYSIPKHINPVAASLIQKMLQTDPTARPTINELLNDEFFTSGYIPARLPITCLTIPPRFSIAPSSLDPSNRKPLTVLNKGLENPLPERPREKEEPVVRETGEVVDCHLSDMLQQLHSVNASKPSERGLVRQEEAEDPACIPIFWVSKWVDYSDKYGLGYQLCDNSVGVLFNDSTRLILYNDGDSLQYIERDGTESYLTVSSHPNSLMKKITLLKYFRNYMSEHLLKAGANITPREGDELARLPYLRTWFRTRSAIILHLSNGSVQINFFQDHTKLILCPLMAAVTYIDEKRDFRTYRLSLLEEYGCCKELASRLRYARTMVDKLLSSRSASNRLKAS
Sfp inh – blocks B. subtilis Sfp PPTase activity; Q9F4F7; Biochemical Sfp PPTase activity, qHTS; Potency, µM, inactives show largest response in the series, negative = inhibition, most hits filed as inhibitors; actives 3.5% (n = 310,000); AID 1490;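 also: the enzyme is Sfp with the accession as filed and its product quenches rhodamine fluorescence; 0% = enzyme reaction without inhibitor and -100% = no enzyme wells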
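Fluorescence-quenching assay: 15 nM Sfp-PPTase preincubated 15 min at room temperature with compound, then 5 uM rhodamine-CoA and 12.5 uM BHQ-2-labelled YbbR peptide added. Fluorescence (ex 525/em 598 nm) read at start and after 30 min; difference gives rate.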
VP16 counter – Gal4-VP16 reporter inhibition counter-screen | actives 3.5% (n = 310,000) | Drosophila S2 Gal4-VP16 UAS-luciferase, luminescence, 20 h | Potency, µM (top dose mostly 53.6 µM), for the others: top-dose activity, negative = inhibition, most hits filed as inhibitors;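 also: Gal4-VP16 expression switched on by copper sulfate through the metallothionein promoter; nearly all actives have a fitted effect of over 50% in size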
RORgamma inh – ROR gamma (mouse) transcription inhibition; Potency, µM (highest dose often 53.6 µM), without a hit: top-dose activity change, negative = inhibition, hits mostly inhibitors; Drosophila S2 Gal4-RORgamma UAS-luciferase reporter, 20 h; P51450; actives 5.4% (n = 310,000); also: nearly all actives have a fitted effect of over 60% in size
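Compounds are pin-transferred onto Drosophila Schneider cells expressing a copper-inducible Gal4–ROR gamma transactivation domain fusion. After 1 hr, copper sulfate is added to 700 uM final; luciferase is read 20 hr later.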
* marks the source's active call; other numbers are inactive results; ? = inconclusive; . = no result shown; [ ] = another dose, or the depositor's remark. Unless noted, calls follow the shape of the dose curve; as a rule, active = well fitted curve in the direction sought with a large enough effect; inconclusive = small, poorly fitted or top-dose-only effect, or another doubt; inactive = no such curve, though single readings can be large; an effect the other way counts as inactive or inconclusive. Unless noted, % is scaled to controls: 0 for no effect and ±100 for the full control effect; potency is read from the fitted curve at half-maximal effect.

SMILES	ALDH1A1 block	PLK1 PBD block	Sfp inh	VP16 counter	RORgamma inh
Cc1nc(COC(=O)c2cc(O)c3ccccc3c2O)cs1	?	21µM*	28µM*	-13%	?
O=C(O)c1ccc(Cl)c(S(=O)(=O)Nc2ccc3cn[nH]c3c2)c1	22µM*	-29%	?	-1%	?
O=C1C(Cl)=C(NCCCN2CCOCC2)C(=O)N1CCc1ccccc1	7.9µM*	-3%	4%	0%	?
N#C/C(=C\c1cc(Br)ccc1F)C(=O)NC1CC1	.	?	-4%	-1%	14%
CN(C)C(=S)Nc1ccc(N2CCOCC2)cc1	1%	6%	-12%	-20%	9%
CCN(CC(=O)Nc1ccc(NC(C)=O)cc1)C(=O)C1(c2ccc(Cl)cc2)CCC1	.	-1%	.	.	.
Cc1c(Cl)cccc1NC(=S)NCC1COc2ccccc2O1 (centres undefined)	-11%	-4%	-2%	?	6.3µM*
O=C(NCCC1=CCCCC1)C1CCN(S(=O)(=O)N2CCCC2)CC1	?	4%	6%	?	-1%
O=C1c2cccc3c([N+](=O)[O-])ccc(c23)C(=O)N1CCc1ccccn1	.	-6%	12%	-1%	-9%
COc1ccc(CCn2c(C)c(C(C)=O)c3cc(OC(=O)c4ccco4)ccc32)cc1OC	-10%	24µM*	-12%	-1%	4%
O=C(CN1CCC(NC(=O)c2ccco2)CC1)Nc1ccccc1[N+](=O)[O-]	22µM*	.	4%	6%	?
O=C(COc1ccc(Cl)cc1)NCc1nnc(SCC(=O)NC2CCCC2)o1	-6%	-6%	-11%	2%	21%
Cc1ccc(C)c2[nH]c(=O)c(CN(CCN3CCCC3)C(=O)Nc3cccc(Cl)c3)cc12	?	-12%	14µM*	-1%	-22%

Screening results deposited in PubChem by National Center for Advancing Translational Sciences (NCATS).
